Reference: PubChem BioAssay (EPA / NIEHS)
Several values for one entry are separate records, joined by “and”; a condition that tells them apart may be missing. Equal values may be shown once. Activity calls are given as the source filed them. Rule for the calls: active = hit-call score of the fitted dose curve at least 0.9, where 1 is the maximum; inactive = score below 0.9.

assay: BSK_4H_SRB: Viability Assessment in the BioMAP Diversity Plus: 4H Assay (AID 2283027); conditions: primary human endothelial cells (HUVEC);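 note: cells exposed to compound for 24 h before staining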;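 for AC50: curves fitted both ways versus DMSO so AC50 may be loss or gain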
Method: BSK_4H is a cell-based, multiplexed-readout assay that uses umbilical vein endothelium, a human vascular primary cell, with measurements taken at 24 hours after chemical dosing in a 96-well plate.BSK_4H_SRB is an assay component measured in the BSK_4H assay. It measures […] related to cell death using Sulforhodamine staining technology.Data from the assay component BSK_4H_SRB was analyzed into 1 assay endpoint. This assay endpoint, BSK_4H_SRB, was analyzed with bidirectional fitting relative to DMSO as the negative control and baseline of activity. Using a type of viability reporter, gain or loss-of-signal activity can be used to understand changes in the signaling. Furthermore, this assay endpoint can be referred to as a primary readout, because this assay has produced multiple assay endpoints where this one serves a signaling function. To generalize the intended target to other relatable targets, this assay endpoint is annotated to the cell morphology intended target family, where the subfamily is cell conformation.
The levels of cell surface (or secreted, indicated by the prefix "s") biomarker endpoints were measured by ELISA. Overt cytotoxicity to cells in confluent adherent cultures (all systems other than the BT system) was assessed by measuring total protein levels using sulforhodamine B (SRB) staining in parallel cultures at the time of biomarker measurements, indicated as SRB endpoints. For proliferation assays for adherent cell types, individual cell types are cultured at sub-confluence and relative cell numbers quantified by SRB staining at time points optimized for each system (48 h: 3C and CASM3C systems; 72 h: BT and HDF3CGF systems; 96 h: SAg system). SRB was performed by staining cells with 0.1% SRB after fixation with 10% TCA and reading wells at 560 nm.Viability and proliferation of PBMC (T cells) was quantified by Alamar Blue reduction for the SAg and BT systems. For PBMC viability (referred to as PBMC Cytotoxicity within the assay endpoint names), cells were plated (75,000/well in a 96-well plate) and then chemical samples added for 1 h before addition of activators, SEB and TSST-1 (20 ng/mL final concentration each). Cells were incubated for 90 h. Then, Alamar Blue (20 uL/well) (Invitrogen, Cat DAL1100) was added for 6 h, and the plates were read with a fluorescence microplate reader at 546/580 nm (excitation/emission). For PBMC proliferation, cells were plated and activated as above but incubated for only 16 h prior to addition of Alamar Blue. Plates were read after 6 h.

SMILES | outcome | AC50
CC(C)[N+](C)(CCOC(=O)C1c2ccccc2Oc2ccccc21)C(C)C | inactive | 
CCOC(=O)C1=NN(c2ccc(Cl)cc2Cl)C(C)(C(=O)OCC)C1 (stereo not given) |  | 12.4 µM (active)
CC/C=C\CCOC(=O)c1ccccc1O |  | 14.2 µM (active)
Cc1c(O)cccc1O | inactive | 
COc1ccc(C(=O)/C(Br)=C\C(=O)O)cc1 |  | 20 µM (active) and 17.1 µM (active)
CCc1cccc(C)c1N(C(=O)CS(=O)(=O)O)C(C)COC (stereo not given) | inactive | 
CC(CCC(=O)O)(c1ccc(O)cc1)c1ccc(O)cc1 | inactive | 
C=CCCCCCCCCC=O | inactive | 
Nc1nc(N)nc(-c2ccccc2)n1 | inactive | 
COC(OC)(C(=O)c1ccccc1)c1ccccc1 | inactive | 
Oc1ccccc1Cc1ccccc1O | inactive | 
C[N+](C)(C)CCCNS(=O)(=O)C(F)(F)C(F)(F)C(F)(F)C(F)(F)C(F)(F)C(F)(F)C(F)(F)C(F)(F)F | inactive | 
Cc1ccc([N+](=O)[O-])cc1N | inactive | 
Clc1cc(Cl)c(Cl)c(Cl)c1Cl | inactive | 
C=CC(=O)OCCCCCCOC(=O)C=C |  | 20 µM (active)
CCCCCCOC(=O)CCCCC(=O)OCCCCCC | inactive | 
O=C(Oc1ccccc1)c1ccccc1C(=O)Oc1ccccc1 | inactive | 
O=C(Cl)c1c(Cl)c(Cl)c(C(=O)Cl)c(Cl)c1Cl | inactive | 
CCCCCC1=CCCC1=O | inactive | 
Fc1ccc(Br)cc1 | inactive | 

SMILES | outcome | AC50
c1ccc(Nc2cccc3ccccc23)cc1 |  | 33.3 µM (active) and 35.6 µM (active)
CCCCCCCCCCCC(=O)N(C)CC(=O)O | inactive | 
C=CC(=O)OCCCCCCCC(C)C | inactive | 
CCCCCCCCCCCC(C)=O |  | 33.9 µM (active)
CCCCCCCO | inactive | 
O=C(O)C(F)(F)C(F)(F)C(F)(F)C(F)(F)C(=O)O | inactive | 
CCN1CN(CC)CN(CC)C1 | inactive | 
CCC1(C)C(=O)N(Cl)C(=O)N1Cl (stereo not given) | inactive | 
CCCC(C)C(=O)OCC (stereo not given) | inactive | 
c1ccc2sc(SSN3CCOCC3)nc2c1 |  | 5.2 µM (active)
Oc1c(Cl)cc(Cl)c(Cl)c1Cl |  | 24.5 µM (active)
Nc1cccc(N)n1 | inactive | 
c1ccc2c(c1)[nH]c1ccccc12 | inactive | 
CCCCCCC=O | inactive | 
CC(Cl)COP(=O)(OCC(C)Cl)OCC(C)Cl (stereo not given) | inactive | 
COc1ccc(C(=O)c2ccccc2)c(O)c1 | inactive | 
CC1(C)CC(O)CC(C)(C)N1[O] | inactive | 
CCOC(=O)C1=NOC(c2ccccc2)(c2ccccc2)C1 | inactive | 
CC(C)C(=O)OCCc1ccccc1 | inactive | 
CC/C=C\C/C=C\C/C=C\CCCCCCCC(=O)OC |  | 20 µM (active)
